Compound activity from PubChem.
Compounds with a hit are over-represented: about 3.9% of the library has one in this group of screens.
TROY NFkB inh: inhibitors of TROY-driven NF-kB signaling, primary screen, Q293 LMP1-TROYcd cells, NF-kB luciferase, uHTS; Q293 LMP1-TROYcd NF-kB luciferase reporter, 4 h; hit rate 0.98% among 360,000; inhibition, % at 10 µM;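 active = compounds whose plate-normalised and pattern-corrected inhibition of the luciferase reporter signal at the single screening dose is 50% or more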
KKLEB cytotox: cytotoxicity in KKLEB CF airway cells, primary screen, cytotoxicity control for CF NF-kB inhibitor project, cell-based, uHTS, fluorescence assay plates; KKLEB CF airway cells viability, ATPlite luminescence, overnight; hits give low values; cells stimulated with P. aeruginosa culture filtrate; activity change (cytotoxicity), % at 5 µM; hit rate 0.36% among 360,000; AID 602141, 2011;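 active = corrected activity change at or below -50% at 5 µM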
HIF-2a inh: HIF-2a reporter inhibitors, primary screen, luminescence, 786-0 RCC cells; 786-0 RCC cells HIF-2a reporter, luciferase luminescence, overnight; inhibition, % at 18.8 µM; hit rate 0.72% among 360,000; AID 624352, 2012;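 active = inhibition of the luminescence signal of 40% or more relative to plate controls, in a single-dose primary screen at 18.75 µM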
Peg3 promoter: Peg3 promoter-driven luciferase inhibitors, primary screen, cell-based, HeLa, luciferase luminescence; hit rate 1.7% among 360,000; HeLa PEG-Prom luciferase reporter, overnight; inhibition, % at 20 µM;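 active = inhibition of at least 50% at 20 µM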
CF NFkB inh: inhibitors of PAF-induced NF-kB signaling, primary screen, cell-based, GFP fluorescence, uHTS; AID 588850, 2011; KKLEB NF-kB-GFP reporter, GFP fluorescence overnight; inhibition, % at 5 µM; hit rate 0.86% among 360,000;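 active = at least 50% inhibition at 5 µM, scaled per plate between neutral and stimulator controls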;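 note: PAF is a Pseudomonas aeruginosa culture filtrate used as stimulus; plate controls were PAF-stimulated DMSO wells for no effect and unstimulated DMSO wells for full effect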
TWEAK Fn14 block: inhibitors of TWEAK-Fn14 signaling, primary screen, luciferase reporter cells, uHTS; inhibition, % at 10 µM; TWEAK-stimulated Fn14 reporter cells, luciferase luminescence, 8 h; AID 1159606, 2016; hit rate 2% among 360,000; in the data active = inhibition above about 50%
Starred values were filed as active, the others as inactive.

What do the screens show for `Cn1c(Cn2cnc(Cl)c2Cl)nc2ccccc21`?
TROY NFkB inh: -18; KKLEB cytotox: 6; HIF-2a inh: 15; Peg3 promoter: 8; CF NFkB inh: 1; TWEAK Fn14 block: -16

Results for O=C(Nc1ccccc1)C(=O)Nc1ccccn1 ?
TROY NFkB inh: 46; KKLEB cytotox: 6; HIF-2a inh: -85; Peg3 promoter: -16; CF NFkB inh: 10; TWEAK Fn14 block: 62*

Results for O=C(O)c1cccc(-n2cccc2/C=C2/NC(=O)N(c3ccc(Cl)cc3)C2=O)c1 ?
TROY NFkB inh: -39; KKLEB cytotox: 8; HIF-2a inh: -5; Peg3 promoter: 7; CF NFkB inh: -5; TWEAK Fn14 block: 46

What do the screens show for `COc1ccc(-c2nc3ccccc3nc2-c2ccccc2)cc1`?
TROY NFkB inh: 1; KKLEB cytotox: -25; HIF-2a inh: 14; Peg3 promoter: 16; CF NFkB inh: 14; TWEAK Fn14 block: -2

How did Cc1ccc(N/C=C/C(=O)c2ccco2)c(O)c1 do in these assays?
TROY NFkB inh: -35; KKLEB cytotox: 2; HIF-2a inh: -400; Peg3 promoter: -262; CF NFkB inh: -16; TWEAK Fn14 block: 95*

What do the screens show for `CCN(CC)CC(C)(C)C(=O)/C=C/c1ccc(/C=C/C(=O)C(C)(C)CN(CC)CC)cc1`?
TROY NFkB inh: 44; KKLEB cytotox: -66*; HIF-2a inh: 91*; Peg3 promoter: 102*; CF NFkB inh: 92*; TWEAK Fn14 block: 102*

What do the screens show for `COc1ccc(C(=O)N2CCN(c3cccc(Cl)c3)CC2)cc1S(=O)(=O)NC1CC1`?
TROY NFkB inh: -32; KKLEB cytotox: -14; HIF-2a inh: -198; Peg3 promoter: -77; CF NFkB inh: 2; TWEAK Fn14 block: -17

Results for CCOC(=O)Cn1c(COc2ccccc2OC)[n+](C)c2ccccc21 ?
TROY NFkB inh: -14; KKLEB cytotox: -1; HIF-2a inh: 16; Peg3 promoter: 8; CF NFkB inh: 1; TWEAK Fn14 block: -12

How did CCOc1ccc(N(CC(=O)NC2CCCC2)S(=O)(=O)c2c(C)[nH]c(=O)[nH]c2=O)cc1 do in these assays?
TROY NFkB inh: -11; KKLEB cytotox: 7; HIF-2a inh: 9; Peg3 promoter: 72*; CF NFkB inh: -28; TWEAK Fn14 block: 7

What do the screens show for `Cc1cccc(NC(=O)Nc2ccc(Oc3c(F)c(F)c(F)c(F)c3F)cc2)c1`?
TROY NFkB inh: -1; KKLEB cytotox: -8; HIF-2a inh: -13; Peg3 promoter: 16; CF NFkB inh: 12; TWEAK Fn14 block: -5

Results for COc1ccc(-c2sc3ccccc3c2-c2ccc(O)cc2)cc1 ?
TROY NFkB inh: -5; KKLEB cytotox: 12; HIF-2a inh: 6; Peg3 promoter: 42; CF NFkB inh: 1; TWEAK Fn14 block: 29

How did CNC(=O)c1cccc(NC(=O)c2cc(-c3ccccc3)nc3c2cnn3C(C)C)c1 do in these assays?
TROY NFkB inh: 17; KKLEB cytotox: -3; HIF-2a inh: 6; Peg3 promoter: 59*; CF NFkB inh: -39; TWEAK Fn14 block: 47

What do the screens show for `CCOC(=O)N1CCN(Cc2nc3cc(NC(C)=O)ccc3n2CC)CC1`?
TROY NFkB inh: -1; KKLEB cytotox: 8; HIF-2a inh: 9; Peg3 promoter: -3; CF NFkB inh: -3; TWEAK Fn14 block: -10

What do the screens show for `O=C(NCc1ccc(Cl)cc1)c1cccc(NC2=NC3CS(=O)(=O)CC3S2)c1` (configuration not stated)?
TROY NFkB inh: 7; KKLEB cytotox: 0; HIF-2a inh: 14; Peg3 promoter: 12; CF NFkB inh: 7; TWEAK Fn14 block: 7

How did CCOc1ccc(NC(=S)Nc2cccc3ccccc23)cc1 do in these assays?
TROY NFkB inh: 31; KKLEB cytotox: 5; HIF-2a inh: -124; Peg3 promoter: -53; CF NFkB inh: 3; TWEAK Fn14 block: 68*

Results for COc1cc(C(CC(=O)N2CCCC2)c2c(OC)cc(OC)c3c(-c4ccccc4)cc(=O)oc23)cc(OC)c1OC (configuration not stated) ?
TROY NFkB inh: -4; KKLEB cytotox: -18; HIF-2a inh: 10; Peg3 promoter: 1; CF NFkB inh: -5; TWEAK Fn14 block: -4

What do the screens show for `O=C(/C=C/Nc1ccc(F)cc1Br)c1ccccc1`?
TROY NFkB inh: 77*; KKLEB cytotox: -72*; HIF-2a inh: 52*; Peg3 promoter: 39; CF NFkB inh: 4; TWEAK Fn14 block: 90*

How did CCc1nc(Nc2cccc(O)c2)c2oc3ccccc3c2n1 do in these assays?
TROY NFkB inh: 76*; KKLEB cytotox: 5; HIF-2a inh: 10; Peg3 promoter: 57*; CF NFkB inh: 12; TWEAK Fn14 block: 70*

What do the screens show for `CN(C)S(=O)(=O)c1ccc(Nc2nc(C3CC3)nc3c2nnn3Cc2ccccc2Cl)cc1`?
TROY NFkB inh: 49; KKLEB cytotox: -10; HIF-2a inh: 28; Peg3 promoter: 40; CF NFkB inh: 27; TWEAK Fn14 block: 87*

How did COc1ccc(-c2csc3ncnc(N4CCN(c5cccc(OC)c5)CC4)c23)cc1 do in these assays?
TROY NFkB inh: 16; KKLEB cytotox: 4; HIF-2a inh: 10; Peg3 promoter: 38; CF NFkB inh: 44; TWEAK Fn14 block: 54*

How did C/C(=N\NC(=O)c1ccc2c(c1)OCCO2)c1ccccc1 do in these assays?
TROY NFkB inh: -37; KKLEB cytotox: 1; HIF-2a inh: -73; Peg3 promoter: -22; CF NFkB inh: -6; TWEAK Fn14 block: 70*

Results for COc1ccc(COCC(CC(C)C)N2CCN(C(=O)c3cccc(C(F)(F)F)c3)CCC2=O)cc1 (configuration not stated) ?
TROY NFkB inh: -22; KKLEB cytotox: -4; HIF-2a inh: -12; Peg3 promoter: 7; CF NFkB inh: 3; TWEAK Fn14 block: -27

What do the screens show for `CC(C)C[C@@H](CO)N(Cc1ccccc1)S(=O)(=O)N(Cc1ccccc1)[C@H](CO)CC(C)C`?
TROY NFkB inh: 52*; KKLEB cytotox: -20; HIF-2a inh: -5; Peg3 promoter: 83*; CF NFkB inh: 40; TWEAK Fn14 block: 24

Results for COc1ccc(/C=C/C(=O)Nc2ccc(OC)nc2)cc1 ?
TROY NFkB inh: -39; KKLEB cytotox: 2; HIF-2a inh: -99; Peg3 promoter: -96; CF NFkB inh: 11; TWEAK Fn14 block: 13

How did COc1ccc(CN([C@H](CO)CC(C)C)S(=O)(=O)N(Cc2ccccc2)[C@H](CO)CC(C)C)cc1 do in these assays?
TROY NFkB inh: 25; KKLEB cytotox: -17; HIF-2a inh: 7; Peg3 promoter: 83*; CF NFkB inh: 28; TWEAK Fn14 block: 22
